This passage reports activity, negative = inhibition and Potency results from PubChem BioAssay (NCATS).

Values joined by “and” are separate entries in the source; they are usually repeats but may differ in a detail not shown here. Equal entries are not always repeated. Unmarked numbers belong to inactive results. Records with an inconclusive call do not appear. Active and inactive are the calls of the source. Unless noted, the call rests on the fitted dose curve; in most records, active means well fitted curve in either direction with a large enough effect (not every such curve was filed as active); inconclusive means small, poorly fitted or top-dose-only effect, or another doubt; inactive means flat fitted curve, though single readings scatter.

System in the first experiment: not listed separately
The experiment can be described thus: Stat Signaling Pathway (AID 446).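 Further: ME-180 cervical cancer cells given 40 pM IL-6 alongside compound; SIE-controlled beta-lactamase reporter measured as 460/530 nm FRET emission ratio; on the % scale 0 is the no-effect control and ±100 the full control effect.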 The note with it: ME-180 (cervical carcinoma) SIE beta-lactamase reporter, IL-6 stimulated, 5 h; at 7.69 µM (top of the series) unless noted. The essentials: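 Overnight-plated ME-180 cells bearing a STAT Inducible Element beta-lactamase reporter; 5 h co-exposure to compound and 40 pM IL-6; values normalized to 300 pM IL-6 and 125 nM JAK inhibitor controls.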
On to `Cc1ccc(O)cc1` (tested in a mixture with another compound), for which the activity, negative = inhibition is -4.46%.
Still for that read-out and setting: the result for `CCCOC(=O)[C@@H]1[C@@H](C(=O)O)[C@H]2CC[C@@H]1O2` reads 8.61%.
The same measure, in the same setting: to `O=C(O)C(Oc1nc(=S)[nH]c(=S)[nH]1)(c1ccc(Cl)cc1)c1ccc(Cl)cc1` belongs 3.94%; to `C[C@@]12CC[C@H]3[C@@H](CC=C4C[C@H](OS(=O)(=O)O)CC[C@]43C)[C@H]1CCC2=O`, -15.3% [at 38 µM].
Same read-out and setting: to `CN(C)CCC(C#N)(c1ccccc1)c1ccccc1` belongs 6.64%.
As for `COC(=O)c1c(C)ccc2c(O)c3c(cc12)C(=O)c1c2c(cc(O)c1C3=O)[C@@]1(C)O[C@@](C)(O2)[C@@H](O)[C@H](N(C)C)[C@H]1O`, the activity, negative = inhibition was 10.6%.
On the same count and under the same terms, the result for `C[N+]1(C)C2CC[C@H]1CC(OC(=O)[C@@H](CO)c1ccccc1)C2` (some centres undefined) reads 7.35%; that for `COc1ccc2c(c1O)-c1cccc3c1[C@H](C2)N(C)CC3`, 28.1% [at 38 µM].
Same read-out and setting: to `COc1cc2c(cc1OC)[C@@]13CCN4C=C5CCO[C@H]6CC(=O)N2[C@@H]1[C@@H]6[C@H]5C[C@H]43` belongs 2.38%.
The same measure, in the same setting: to `O=C(N1CCOCC1)C1(c2ccccc2)CCNCC1` belongs 8.97%; to `COc1cc([C@@H](O)CN)ccc1O`, 3.87% [at 38 µM]; to `CC(=O)c1c(O)c(C)c(O)c(Cc2c(O)c3c(c(C(=O)/C=C\c4ccccc4)c2O)OC(C)(C)C=C3)c1O`, -35.6% [at 38 µM].
Take `O=C(O)C(C(=O)O)P(=S)(S)c1ccccc1` (centres undefined): the activity, negative = inhibition is 2.85%.
For the compound `O=C(O)[C@H]1[C@H](C(=O)O)[C@H]2CC[C@@H]1O2`, the activity, negative = inhibition is -14.7% [at 38 µM].
On the same count and under the same terms, to `CN[C@H]1[C@H](C)O[C@@H](O[C@@H]2C/C=C(/C)C/C(C)=C\C=C/CC[C@@H](C)CNC(=O)/C=C\C=C/[C@H]2C)C[C@@H]1O` belongs -1.24%; to `N=C(N)SCc1ccc(Cl)c2ccccc12` (tested in a mixture with another compound), -8.84% and -10.7%; to `COc1ccc2c(c1)[C@]13CCCC[C@@H]1[C@H](C2)NCC3`, -11.2% [at 38 µM].
Take `C[C@@]12CC[C@H](O)C[C@@H]1CC[C@@H]1[C@@H]2CC[C@@]2(C)[C@@H](C3=CC(=O)OC3)[C@H](O)C[C@]12O`: the activity, negative = inhibition is 8.74%.
Same read-out and setting: the result for `O=C(C[C@H](c1ccccc1)c1c(O)c2ccccc2oc1=O)c1ccccc1` reads -9.56%; that for `COc1ccc(C[C@@H]2NC[C@H](O)[C@@H]2OC(C)=O)cc1`, -101% [at 17.2 µM] (active).
The same measure, in the same setting: to `CO[C@@H]1CC=C2CCN3CCC4=C(CC(=O)OC4)[C@]23C1` belongs -4.68% [at 38 µM]; to `CCNC(=O)[C@@H]1O[C@@H](n2cnc3c(N)ncnc32)[C@@H](O)[C@H]1O`, 24.4% [at 38 µM]; to `C[C@]12CC[C@@H]3[C@H](CCC4=CC(=O)CC[C@]43C)[C@]1(O)CC[C@@]2(O)C(=O)CO`, -1.84%.
As for `C[C@H](CC(C#N)(c1ccccc1)c1ccccc1)N1CCCCC1`, the activity, negative = inhibition is 2.01%.
Same read-out and setting: the result for `COc1cc2ccccc2c2cc([N+](=O)[O-])oc12` reads 16.1%; that for `CC(C)N[C@@H](C)Cc1ccc(I)cc1`, -4.05% [at 38 µM].
On the same count and under the same terms, to `O=S(=O)(NCCO)c1cc[c]([Sb](=[O])([OH])[OH])cc1` belongs 6.67%; to `NC(=O)CN1C[C@@H](O)CC1=O`, -8.38% [at 38 µM]; to `CCSCC[C@H](N)C(=O)O`, -0.0113%.
Same read-out and setting: the result for `O=C(O)C(O)(c1ccc(-c2ccccc2)cc1)c1ccc(-c2ccccc2)cc1` reads -5.5%; that for `O=C(O)C[O][Sb][O]CC(=O)O`, 7.88%.
For the compound `Nc1c(C(=O)Nc2ccc([As](=O)(O)O)cc2)cnc2nnnn12`, the activity, negative = inhibition is -0.343%.
On the same count and under the same terms, the result for `C[Se]C[C@@H](N)C(=O)O` reads -28.4% [at 38 µM].
The same measure, in the same setting: to `CN(C)[C@@H]1C(=O)C(C(N)=O)=C(O)[C@]2(O)C(=O)C3=C(O)c4c(O)cccc4[C@](C)(O)[C@H]3C[C@@H]12` belongs -10.5%.
For `CN(C)CCCNc1c2c(nc3ccc(Cl)cc13)CCCC2`, the activity, negative = inhibition was 10%.

The target of the next experiment is Glucocorticoid receptor (Homo sapiens) (UniProt P04150). The experiment can be described thus: GR-GFP Redistribution (AID 450;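 active means compounds whose dose series gives a full or clear partial fitted curve of increased nuclear translocation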; further: potency means the concentration at half of the fitted maximal effect). The note with it: U2OS GR-GFP nuclear translocation, laser cytometry, 2 h.
Chain of Glucocorticoid receptor (Homo sapiens) (P04150 whole entry, looked up): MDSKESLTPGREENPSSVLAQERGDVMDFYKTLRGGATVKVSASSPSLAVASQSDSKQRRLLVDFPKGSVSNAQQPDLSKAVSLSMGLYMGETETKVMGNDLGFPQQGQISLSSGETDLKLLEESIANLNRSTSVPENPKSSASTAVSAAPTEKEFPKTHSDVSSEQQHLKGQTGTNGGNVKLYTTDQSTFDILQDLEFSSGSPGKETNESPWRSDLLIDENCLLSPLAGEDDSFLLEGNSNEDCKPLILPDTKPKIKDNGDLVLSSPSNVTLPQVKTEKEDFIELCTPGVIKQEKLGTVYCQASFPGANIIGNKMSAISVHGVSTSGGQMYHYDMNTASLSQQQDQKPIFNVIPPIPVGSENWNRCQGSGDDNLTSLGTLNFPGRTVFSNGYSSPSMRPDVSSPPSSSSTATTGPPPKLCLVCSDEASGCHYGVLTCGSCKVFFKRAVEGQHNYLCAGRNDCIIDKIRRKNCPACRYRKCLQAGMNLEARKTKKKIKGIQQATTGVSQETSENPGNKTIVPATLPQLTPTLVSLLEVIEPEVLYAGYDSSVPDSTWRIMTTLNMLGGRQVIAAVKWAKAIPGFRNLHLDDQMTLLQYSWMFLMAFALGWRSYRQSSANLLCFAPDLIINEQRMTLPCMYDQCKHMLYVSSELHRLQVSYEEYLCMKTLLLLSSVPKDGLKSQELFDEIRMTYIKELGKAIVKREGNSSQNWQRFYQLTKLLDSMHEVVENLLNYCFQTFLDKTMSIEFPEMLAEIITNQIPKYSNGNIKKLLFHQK
Consider `Cc1ccc(O)cc1` (tested in a mixture with another compound), for which the Potency is more than 46 µM.
For the compound `CCCOC(=O)[C@@H]1[C@@H](C(=O)O)[C@H]2CC[C@@H]1O2`, the Potency is more than 46 µM.
Still for that read-out and setting: the result for `O=C(O)C(Oc1nc(=S)[nH]c(=S)[nH]1)(c1ccc(Cl)cc1)c1ccc(Cl)cc1` reads more than 46 µM; that for `O=C(Nc1ccc([As](=O)(O)O)cc1)Nc1cccc(Cl)c1Cl`, more than 46 µM; that for `C[C@@]12CC[C@H]3[C@@H](CC=C4C[C@H](OS(=O)(=O)O)CC[C@]43C)[C@H]1CCC2=O`, more than 46 µM.
For `CCOC(=O)[C@@H]1[C@@H]2c3ccccc3-c3ccccc3[C@H]2C[C@H]1O`, the Potency is more than 46 µM.
On the same count and under the same terms, the result for `COC(=O)c1c(C)ccc2c(O)c3c(cc12)C(=O)c1c2c(cc(O)c1C3=O)[C@@]1(C)O[C@@](C)(O2)[C@@H](O)[C@H](N(C)C)[C@H]1O` reads more than 46 µM; that for `COc1ccc2c(c1O)-c1cccc3c1[C@H](C2)N(C)CC3`, more than 46 µM.
`O=C(N1CCOCC1)C1(c2ccccc2)CCNCC1`: the Potency is more than 46 µM.
On to `COc1cc([C@@H](O)CN)ccc1O`, for which the Potency was more than 46 µM.
`O=C(O)C(C(=O)O)P(=S)(S)c1ccccc1` (centres undefined): the Potency was more than 46 µM.
Same read-out and setting: the result for `O=C(O)[C@H]1[C@H](C(=O)O)[C@H]2CC[C@@H]1O2` reads more than 46 µM; that for `c1cncc(CNCCN2CCNCC2)c1`, more than 46 µM.
Still for that read-out and setting: the result for `CN[C@H]1[C@H](C)O[C@@H](O[C@@H]2C/C=C(/C)C/C(C)=C\C=C/CC[C@@H](C)CNC(=O)/C=C\C=C/[C@H]2C)C[C@@H]1O` reads more than 46 µM; that for `COc1ccc2c(c1)[C@]13CCCC[C@@H]1[C@H](C2)NCC3`, more than 46 µM; that for `C[C@@]12CC[C@H](O)C[C@@H]1CC[C@@H]1[C@@H]2CC[C@@]2(C)[C@@H](C3=CC(=O)OC3)[C@H](O)C[C@]12O`, more than 46 µM.
Still for that read-out and setting: to `O=C(C[C@H](c1ccccc1)c1c(O)c2ccccc2oc1=O)c1ccccc1` belongs more than 46 µM.
Take `COc1ccc(C[C@@H]2NC[C@H](O)[C@@H]2OC(C)=O)cc1`: the Potency is more than 20.6 µM.
Regarding `CO[C@@H]1CC=C2CCN3CCC4=C(CC(=O)OC4)[C@]23C1`, the Potency is more than 46 µM.
Still for that read-out and setting: the result for `Cc1ccc(NC(=[OH+])c2cc3ccccc3cc2O)c(C)c1.Cc1ccc(NC(=[OH+])c2cc3ccccc3cc2O)c(C)c1.[Ni]` reads more than 46 µM; that for `CCNC(=O)[C@@H]1O[C@@H](n2cnc3c(N)ncnc32)[C@@H](O)[C@H]1O`, more than 46 µM.
On the same count and under the same terms, the result for `C[C@]12CC[C@@H]3[C@H](CCC4=CC(=O)CC[C@]43C)[C@]1(O)CC[C@@]2(O)C(=O)CO` reads 0.822 µM (active).
On to `C[C@H](CC(C#N)(c1ccccc1)c1ccccc1)N1CCCCC1`, for which the Potency is more than 46 µM.
As for `O=S(=O)(NCCO)c1cc[c]([Sb](=[O])([OH])[OH])cc1`, the Potency is more than 46 µM.
Still for that read-out and setting: the result for `NC(=O)CN1C[C@@H](O)CC1=O` reads more than 46 µM.
Still for that read-out and setting: the result for `O=C(O)C(O)(c1ccc(-c2ccccc2)cc1)c1ccc(-c2ccccc2)cc1` reads more than 46 µM; that for `Nc1c(C(=O)Nc2ccc([As](=O)(O)O)cc2)cnc2nnnn12`, more than 46 µM.
Still for that read-out and setting: to `C[Se]C[C@@H](N)C(=O)O` belongs more than 46 µM; to `CN(C)CCCNc1c2c(nc3ccc(Cl)cc13)CCCC2`, more than 46 µM.
